# IL-1B inflam inh = qHTS for Inhibitors of Inflammasome Signaling: IL-1-beta AlphaLISA Primary Screen | 4.7% of 360,000 active | activity change, % at 57.5 µM | THP-1 LPS/ATP IL-1B secretion, AlphaLISA, 16 h; hits give low values; in the data active = activity change below about -50%; inconclusive = mostly about -30% to -49%
#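 Secreted IL-1B measured by AlphaLISA bead assay after 16 h compound exposure of THP-1 cells; compounds (final up to 57.5 uM) added 1 h before LPS (250 ng/mL) and ATP (1.25 mM) stimulation; lower signal means less secretion.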
# TDP1 inh = qHTS Assay for Inhibitors of Tyrosyl-DNA Phosphodiesterase (TDP1). Potency, µM (highest dose often 130 µM), inactives show top-dose activity change, negative = inhibition, actives largely listed as inhibitors. 0.28% of 350,000 active. recombinant TDP1, AlphaScreen DNA substrate cleavage. Tyrosyl-DNA phosphodiesterase 1 (Homo sapiens), Q9NUW8; also: potency is read from the fitted curve at half-maximal effect; nearly all actives have a fitted effect of over 40% in size
# Target sequence (Q9NUW8 whole entry, looked up): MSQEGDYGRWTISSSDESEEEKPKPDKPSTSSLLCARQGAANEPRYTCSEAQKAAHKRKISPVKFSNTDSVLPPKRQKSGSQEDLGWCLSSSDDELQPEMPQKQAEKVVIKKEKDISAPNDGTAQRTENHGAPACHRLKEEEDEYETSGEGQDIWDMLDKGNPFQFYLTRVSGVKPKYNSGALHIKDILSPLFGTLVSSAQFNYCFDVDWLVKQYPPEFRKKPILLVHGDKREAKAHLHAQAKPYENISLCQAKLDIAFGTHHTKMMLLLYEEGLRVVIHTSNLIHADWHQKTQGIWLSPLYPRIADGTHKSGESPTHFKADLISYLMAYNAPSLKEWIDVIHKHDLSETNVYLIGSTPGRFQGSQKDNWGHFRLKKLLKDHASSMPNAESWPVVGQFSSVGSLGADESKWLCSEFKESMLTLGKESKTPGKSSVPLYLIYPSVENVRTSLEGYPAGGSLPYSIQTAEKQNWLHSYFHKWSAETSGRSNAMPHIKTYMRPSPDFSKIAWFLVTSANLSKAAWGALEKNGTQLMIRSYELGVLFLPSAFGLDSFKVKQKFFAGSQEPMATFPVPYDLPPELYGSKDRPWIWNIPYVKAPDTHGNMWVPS
#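 Compounds were preincubated with Tdp1 (1 nM final) for 15 min at room temperature before substrate (15 nM final) started a 5 min reaction; beads (10 ug/ml final) were then added for 10 min before AlphaScreen detection.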
# Giardia kill = Small Molecules that selectively kill Giardia lamblia: qHTS. Giardia lamblia trophozoite viability. AID 540267, 2011. 0.15% of 340,000 active. activity change, % at 7.66 µM, hits read low; in the data active = activity change below about -80%; inconclusive = between about -30% and that limit;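 also: parasites exposed to compound for two days anaerobically before the ATP read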
#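 Each well holds 100 Giardia trophozoites and compound. After two days (48 hrs) at 37 deg C in anaerobic conditions, ATP is quantified by luminescence.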
# DT40 TDP1 no CPT = qHTS for Inhibitors of human tyrosyl-DNA phosphodiesterase 1 (TDP1): qHTS in cells in absence of CPT; DT40 Tdp1-/- hTDP1 cells, no CPT, ATP luminescence, 48 h; AID 686978, 2013; 15% of 420,000 active; Potency, µM (highest dose often 46.2 µM), inactives show top-dose activity change, negative = growth inhibition, actives largely listed as inhibitors; also: potency is read from the fitted curve at half-maximal effect; nearly all actives have a fitted effect of over 55% in size
#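 DT40 Tdp1-/-;hTDP1 cells, no CPT (DMSO vehicle only), 400 cells/well; compounds pin-transferred; ≥48 hr, 37 °C; CellTiter-Glo 30 min RT dark, luminescence read.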
# DT40 TDP1 CPT = qHTS for Inhibitors of human tyrosyl-DNA phosphodiesterase 1 (TDP1): qHTS in cells in presence of CPT; AID 686979, 2013; chicken DT40 Tdp1-/-;hTDP1 cells + 20 nM CPT, ATP luminescence, 48 h; Potency, µM (series often up to 46.2 µM), inactives show at the highest dose activity change, negative = growth inhibition, hits mostly inhibitors; 12% of 420,000 active; also: potency is read from the fitted curve at half-maximal effect; nearly all actives have a fitted effect of over 55% in size
#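 Chicken DT40 Tdp1-/- cells stably complemented with human TDP1 were seeded at 400 cells/well in medium containing 20 nM camptothecin, exposed to pin-transferred compounds, and grown at 37 °C for at least 48 hr. Viability was read as ATP luminescence.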
# ELG1 DNA repair = qHTS screen for small molecules that inhibit ELG1-dependent DNA repair in human embryonic kidney (HEK293T) cells expressing luciferase-tagged ELG1 | Potency, µM (doses to about 46.1 µM), for inactives: top-dose activity change, negative = inhibition, hits mostly inhibitors | HEK293T ELG1-luciferase reporter, luminescence, 16 h; DNA damage induced by 5-fluorouridine | 2.3% of 330,000 active; also: potency is read from the fitted curve at half-maximal effect; nearly all actives have a fitted effect of over 55% in size
#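 5-Fluorouridine DNA damage + compound/DMSO, 2,000 cells/well, 16 h, 37 °C/5% CO2. ONE-Glo, 30 min RT, luminescence. Readout = decrease in reporter signal.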
# * = called active by the depositor; ? = inconclusive; . = no result given; ! = not confirmed by another sample. A selection: hits, their analogues and other compounds. The true share with any hit is near 19%. Unless noted, calls follow the shape of the dose curve; as a rule, active = well fitted curve in the direction sought with a large enough effect; inconclusive = small, poorly fitted or top-dose-only effect, or another doubt; inactive = no such curve, though single readings can be large; an effect the other way counts as inactive or inconclusive. % is scaled to controls: 0 for no effect and ±100 for the full control effect.
SMILES,IL-1B inflam inh,TDP1 inh,Giardia kill,DT40 TDP1 no CPT,DT40 TDP1 CPT,ELG1 DNA repair
CN1CCN(C2=Cc3ccc(Cl)cc3Sc3ccc(F)cc32)CC1,-71*,8%,25,21µM*,23µM*,-21%
COc1ccccc1CNc1ncc(-c2ccc(F)cc2)n1C,-18,.,20,?,?,1%
COc1ccc(-c2noc(C3CCCN(C(=O)c4cccc(F)c4)C3)n2)cc1 (centres undefined),-69*,.,-22,18µM*,-29%,-28%
COc1cc(CNCCN2CCOCC2)ccc1OCc1ccccc1Cl,-16,8%,-1,18µM*,?,-11%
O=C(COc1ccccc1[N+](=O)[O-])N(Cc1ccco1)c1ccccn1,.,-4%,.,-26%,-4%,.
COc1ccc(OC)c(NC(=O)N(C)CCc2c(C)nn(C)c2C)c1,.,6%,.,?,-2%,.
O=C(CN1CCCC1)Nc1ccccc1Cl,-1,-5%,-12,0%,-3%,0%
O=C(O)c1cc(-n2c(/C=C\c3ccc(F)cc3)nc3ccccc3c2=O)ccc1Cl,.,0%,.,21µM*,15µM*,.
COc1ccc(C2c3ccc(O)cc3Oc3ncn(Cc4ccco4)c(=N)c32)cc1 (centres undefined),?,.,28,21µM*,12µM*,-18%
Cc1ccccc1N1CCN(C2=NC(=O)/C(=C\c3cccs3)S2)CC1,-26,-4%,10,?,?,?
COc1ccc(Nc2nc(NCc3cccs3)nc3ccsc23)cc1OC,-87*,.,.,18µM*,26µM*,.
COc1ccc(CNS(=O)(=O)c2cc3c(cc2Cl)NC(=O)CO3)cc1,-1,8%,-8,5%,-2%,0%
COCCn1c(CN2CCN(c3ccccc3)CC2)nc2c1c(=O)n(C)c(=O)n2C,16,.,-22,10µM*,10µM*,.
COc1cc(Cl)c(C)cc1NC(=O)CCc1nc2cccnc2n1-c1ccccc1,.,9%,.,?,?,.
O=C(CSc1ccc(-c2cccs2)nn1)Nc1ccccc1,-15,2%,4,21µM*,13µM*!,?
COC(=O)C1OC(=O)C2O[C@@]23[C@]2(C)C(OC(C)=O)CC4C(C)(C)C(=O)CC[C@]4(C)C2CC[C@@]13C (some centres undefined),.,3%,.,-21%,-4%,.
CCc1cccc(-n2c(=O)c3cccnc3n2CC(=O)Nc2ccc(OC)c(Cl)c2)c1,.,5%,.,26µM*,21µM*,.
CCC1CN(C(=O)N2CCC(C(=O)N(C)Cc3ccccc3)CC2)c2ccccc2O1 (centres undefined),.,-1%,.,15µM*,?,.
COc1ccc(-c2ccc(C(=O)NCc3ccc(N4CCN(C)CC4)cc3)c3occc23)c(C)c1,?,.,.,16µM*,16µM*,.
Cn1c(N)c(C(=O)COC(=O)c2ccccc2C(=O)c2ccc(Cl)cc2)c(=O)n(C)c1=O,?,3%,10,15µM*,?,?
NC(=O)c1ncn([C@@H]2O[C@H](CNCc3cccn3-c3ccncc3)[C@@H](O)[C@H]2O)n1,14,.,8,2%,19%,.
